For eight compounds, Potency results are on record in PubChem BioAssay (Tox21).

Values joined by “and” are separate entries in the source; they are usually repeats but may differ in a detail not shown here. Equal entries are not always repeated. Results filed as inconclusive are left out. More than one record can exist for a structure, and the calls need not agree. Active and inactive are the calls of the source. Unless noted, calls follow the shape of the dose curve; as a rule, active = well fitted curve in the direction sought with a large enough effect in the repeat runs; inconclusive = weak or mixed curves; inactive = no such curve, though single readings can be large; an effect the other way counts as inactive or inconclusive.

For experiment [1], the system named is thyroid hormone receptor (rat, GH3 cells). As to the kind of experiment: qHTS assay to identify small molecule agonists of the thyroid receptor (TR) signaling pathway (AID 743066; calls by dose curve). For orientation: In qHTS, concentration-response curves come from the screen itself.
The target in experiment [2] is Estrogen receptor (Homo sapiens) (UniProt P03372). As to the kind of experiment: qHTS assay to identify small molecule antagonists of the estrogen receptor alpha (ER-alpha) signaling pathway (AID 743069; active = well fitted curve in the direction sought with a large enough effect in the signal ratio in the repeat runs, not every such curve was filed as active; the % refers to the signal ratio). The essentials: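 HEK293 cells stably carrying an ER-alpha-UAS-bla beta-lactamase reporter were pre-cultured overnight in 2% charcoal-stripped FBS medium. Test compounds in DMSO were added together with 17beta-estradiol for 18 hr at 37C. Read-out was fluorescence after 2 hr with LiveBLAzer B/G FRET substrate at room temperature.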

Experiment [3] can be described thus: qHTS assay to identify small molecule antagonists of the estrogen receptor alpha (ER-alpha) signaling pathway - cell viability counter screen (AID 743074; calls by dose curve; also: nearly all actives have a fitted effect of over 45% in size; also: potency is read from the fitted curve at half-maximal effect).
For experiment [4], the target named is Estrogen receptor (Homo sapiens) (UniProt P03372). Briefly: qHTS assay to identify small molecule agonists of the estrogen receptor alpha (ER-alpha) signaling pathway (AID 743075; calls by dose curve).
Experiment [5] shares this target. Briefly: qHTS assay to identify small molecule agonists of the estrogen receptor alpha (ER-alpha) signaling pathway using the BG1 cell line (AID 743079). Also: nearly all actives have a fitted effect of over 20% in size. Also: potency is read from the fitted curve at half-maximal effect.
Experiment [6] can be described thus: qHTS assay to identify small molecule antagonists of the estrogen receptor alpha (ER-alpha) signaling pathway using the BG1 cell line (AID 743080; calls by dose curve;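 also: BG1 cells stimulated with 17beta-estradiol alongside compound; nearly all actives have a fitted effect of over 25% in size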; also: potency is read from the fitted curve at half-maximal effect). The essentials: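 Readout is ONE-Glo luminescence, taken 30 min at room temperature after reagent addition, preceded by a CellTiter-Fluor viability read; BG1-Luc-4E2 cells had received compound and 17beta-estradiol for 21.5 h at 37 C.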

The nature of experiment [7]: qHTS assay to identify small molecule antagonists of the estrogen receptor alpha (ER-alpha) signaling pathway using the BG1 cell line - cell viability counter screen (AID 743081).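 Also: compound given together with 17beta-estradiol as the ER stimulus; nearly all actives have a fitted effect of over 45% in size.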 Also: potency is read from the fitted curve at half-maximal effect.
The target of the next experiment is Aromatase (Homo sapiens) (UniProt P11511). Briefly: qHTS assay to identify aromatase inhibitors (AID 743083). Also: nearly all actives have a fitted effect of over 55% in size. Also: potency is read from the fitted curve at half-maximal effect.
Experiment [8] can be described thus: qHTS assay to identify aromatase inhibitors - cell viability counter screen (AID 743084).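 Also: cells stimulated with testosterone during compound exposure; nearly all actives have a fitted effect of over 55% in size.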 Also: potency is read from the fitted curve at half-maximal effect.
The target in experiment [9] is Aryl hydrocarbon receptor (Homo sapiens) (UniProt P35869). As to the kind of experiment: qHTS assay to identify small molecule that activate the aryl hydrocarbon receptor (AhR) signaling pathway (AID 743085). Also: nearly all actives have a fitted effect of over 15% in size. Also: potency is read from the fitted curve at half-maximal effect.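 As to activation: HG2L7.5c1 human HepG2 liver cells with stably integrated DRE-driven firefly reporter; series mostly up to about 70 µM.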 The essentials:
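HepG2 cells (HG2L7.5c1) stably carrying a firefly luciferase reporter driven by 20 dioxin responsive elements were exposed to compound for 24 h at 37C after a 5 h settling period; luminescence rise (ONE-Glo) indicated activation.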

Experiment [10] addresses Peroxisome proliferator-activated receptor gamma (Homo sapiens) (UniProt P37231). Briefly: qHTS assay to identify small molecule agonists of the peroxisome proliferator-activated receptor gamma (PPARg) signaling pathway (AID 743094; active = well fitted activation curve with a large enough effect in the signal ratio in the repeat runs, not every such curve was filed as active; the % refers to the signal ratio). The essentials: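 Following 5 h plating at 37C, PPARg-bla HEK293H cells receive compound or DMSO for 17 h; fluorescence intensity is recorded after LiveBLAzer B/G loading for 1 h at room temperature.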

Experiment [11] is described as follows: qHTS assay to identify small molecule antagonists of the peroxisome proliferator-activated receptor gamma (PPARg) signaling pathway - cell viability counter screen (AID 743194). Also: nearly all actives have a fitted effect of over 55% in size. Also: potency is read from the fitted curve at half-maximal effect. The essentials: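 PPARg-UAS-bla HEK293H cells were plated, rested 5 h at 37 C, then treated with compounds plus rosiglitazone (50 nM final) for 17 h at 37 C; viability was then read by CellTiter-Glo luminescence after 30 min at room temperature.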

Experiment [12] can be described thus: qHTS assay for small molecule agonists of the antioxidant response element (ARE) signaling pathway (AID 743202; active = well fitted activation curve with a large enough effect in the signal ratio in the repeat runs, not every such curve was filed as active; the % refers to the signal ratio; also: potency is read from the fitted curve at half-maximal effect). The essentials: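 Read-out: LiveBLAzer B/G FRET substrate fluorescence after 2 h at room temperature, following 16 h compound treatment at 37 C of HepG2 cells carrying an ARE-driven beta-lactamase reporter.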
Experiment [13] is described as follows: qHTS assay for small molecule agonists of the antioxidant response element (ARE) signaling pathway - cell viability counter screen (AID 743203; calls by dose curve; also: nearly all actives have a fitted effect of over 55% in size; also: potency is read from the fitted curve at half-maximal effect). The essentials:
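Compounds in DMSO were pinned onto ARE-bla HepG2 cells plated 5 hrs earlier at 2,000 cells/well. Sixteen hours later at 37C/5% CO2, CellTiter-Glo was added and luminescence measured after 30 min at room temperature.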

The nature of experiment [14]: qHTS assay for small molecule activators of the heat shock response signaling pathway - cell viability counter screen (AID 743209). Also: nearly all actives have a fitted effect of over 50% in size. Also: potency is read from the fitted curve at half-maximal effect. The essentials: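 Counter screen for cytotoxicity in HeLa HSE-bla reporter cells. Treatment was 5 h at 37 C; viability was detected by luminescent ATP assay (CellTiter-Glo) in the same wells as the beta-lactamase read.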
Experiment [15] can be described thus: qHTS assay for small molecule activators of the heat shock response signaling pathway (AID 743210; active = well fitted activation curve with a large enough effect in the signal ratio in the repeat runs, with a control signal flat, not every such curve was filed as active; the % refers to the signal ratio; also: series mostly up to about 63 µM). The essentials: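 HSE-bla HeLa cells (beta-lactamase reporter under heat shock response elements) were exposed to compounds for 5 h at 37 C, then loaded with LiveBLAzer B/G FRET substrate for 2.5 h at room temperature before fluorescence reading.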
Experiment [16] is described as follows: qHTS assay to identify small molecule agonists of the peroxisome proliferator-activated receptor delta (PPARd) signaling pathway - cell viability counter screen (AID 743211). Also: nearly all actives have a fitted effect of over 55% in size. Also: potency is read from the fitted curve at half-maximal effect. The essentials:
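PPARd-bla HEK293H cells (UAS-beta-lactamase reporter) were treated with compounds for 17 h at 37 C. Viability was then read in the same wells by CellTiter-Glo luminescence after 30 min at room temperature.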

A short description of experiment [17]: qHTS assay to identify small molecule that activate the aryl hydrocarbon receptor (AhR) signaling pathway - cell viability counter screen (AID 743086).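 Also: HepG2 liver cells carrying the AhR DRE luciferase reporter; series mostly up to about 70 µM; nearly all actives have a fitted effect of over 45% in size.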 The essentials: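 HepG2-AhR-luc (HG2L7.5c1) cells, 4000/well, were preincubated 5 h at 37C, exposed to compound in qHTS format for 24 hr at 37C, then given CellTiter-Fluor for 30 min; viability was read as fluorescence in the reporter wells.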

The target in experiment [18] is Peroxisome proliferator-activated receptor gamma (Homo sapiens) (UniProt P37231). Briefly: qHTS assay to identify small molecule antagonists of the peroxisome proliferator-activated receptor gamma (PPARg) signaling pathway (AID 743191; calls by dose curve; also: series mostly up to about 63 µM; nearly all actives have a fitted effect of over 30% in size). The essentials: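 GeneBLAzer PPARg UAS-bla HEK293H cells carrying a UAS-driven beta-lactamase reporter were plated at 3000 cells/well, preincubated 5 h at 37C, then given compound for 17 h at 37C; LiveBLAzer B/G FRET substrate was read after 1 h at room temperature.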

Experiment [19] is described as follows: qHTS assay to identify small molecule antagonists of the thyroid receptor (TR) signaling pathway (AID 743065). The essentials: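 GH3.TRE-Luc rat pituitary cells carrying two TR response elements driving luciferase were plated for 4 h, given compound plus 1 nM T3 (final), and incubated 23.5 h at 37 C. ONE-Glo luminescence measured reporter inhibition; CellTiter-Fluor fluorescence tracked cytotoxicity.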

Chain of Peroxisome proliferator-activated receptor gamma (Homo sapiens) (P37231 whole entry, looked up): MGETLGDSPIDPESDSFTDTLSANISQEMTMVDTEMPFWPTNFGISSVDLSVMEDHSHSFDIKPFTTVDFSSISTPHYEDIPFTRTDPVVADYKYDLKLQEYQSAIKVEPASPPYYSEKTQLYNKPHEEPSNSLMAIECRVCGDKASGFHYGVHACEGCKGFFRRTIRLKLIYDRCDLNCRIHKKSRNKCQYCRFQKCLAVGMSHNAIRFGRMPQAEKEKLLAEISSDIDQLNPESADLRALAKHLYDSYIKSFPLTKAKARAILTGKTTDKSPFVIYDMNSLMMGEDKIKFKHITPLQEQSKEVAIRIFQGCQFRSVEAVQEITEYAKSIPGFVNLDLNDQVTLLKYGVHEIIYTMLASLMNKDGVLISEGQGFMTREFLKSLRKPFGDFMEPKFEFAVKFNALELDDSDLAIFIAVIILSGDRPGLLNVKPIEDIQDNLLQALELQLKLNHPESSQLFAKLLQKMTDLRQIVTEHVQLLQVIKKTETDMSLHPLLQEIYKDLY
Chain of Aromatase (Homo sapiens) (P11511 whole entry, looked up): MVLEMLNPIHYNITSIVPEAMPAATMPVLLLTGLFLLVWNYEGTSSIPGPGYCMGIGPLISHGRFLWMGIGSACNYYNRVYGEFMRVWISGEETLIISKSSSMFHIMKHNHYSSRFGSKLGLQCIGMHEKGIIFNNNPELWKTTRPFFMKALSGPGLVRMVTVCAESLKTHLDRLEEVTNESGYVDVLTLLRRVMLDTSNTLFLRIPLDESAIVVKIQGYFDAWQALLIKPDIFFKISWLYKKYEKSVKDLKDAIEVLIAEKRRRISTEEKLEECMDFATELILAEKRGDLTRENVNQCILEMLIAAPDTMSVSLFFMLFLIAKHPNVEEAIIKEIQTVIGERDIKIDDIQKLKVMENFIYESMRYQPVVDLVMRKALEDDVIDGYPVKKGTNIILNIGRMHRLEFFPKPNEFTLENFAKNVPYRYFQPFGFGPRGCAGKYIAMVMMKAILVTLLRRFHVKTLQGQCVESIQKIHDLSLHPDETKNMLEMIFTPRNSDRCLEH
Chain of Estrogen receptor (Homo sapiens) (P03372 whole entry, looked up): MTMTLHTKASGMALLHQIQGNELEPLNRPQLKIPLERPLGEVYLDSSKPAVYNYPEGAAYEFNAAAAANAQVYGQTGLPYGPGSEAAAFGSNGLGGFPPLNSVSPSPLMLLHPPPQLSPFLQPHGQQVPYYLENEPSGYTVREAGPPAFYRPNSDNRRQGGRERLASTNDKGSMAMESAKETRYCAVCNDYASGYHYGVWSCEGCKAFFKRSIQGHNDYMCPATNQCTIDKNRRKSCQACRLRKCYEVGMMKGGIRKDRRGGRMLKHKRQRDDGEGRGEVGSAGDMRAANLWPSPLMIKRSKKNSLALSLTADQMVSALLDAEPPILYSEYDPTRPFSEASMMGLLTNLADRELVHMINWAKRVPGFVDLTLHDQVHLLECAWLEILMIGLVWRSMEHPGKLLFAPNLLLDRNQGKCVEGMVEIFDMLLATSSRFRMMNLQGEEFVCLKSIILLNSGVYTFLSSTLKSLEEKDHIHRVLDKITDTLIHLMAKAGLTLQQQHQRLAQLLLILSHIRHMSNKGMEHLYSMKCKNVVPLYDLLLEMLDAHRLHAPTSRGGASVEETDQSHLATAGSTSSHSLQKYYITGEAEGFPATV
Chain of Aryl hydrocarbon receptor (Homo sapiens) (P35869 whole entry, looked up): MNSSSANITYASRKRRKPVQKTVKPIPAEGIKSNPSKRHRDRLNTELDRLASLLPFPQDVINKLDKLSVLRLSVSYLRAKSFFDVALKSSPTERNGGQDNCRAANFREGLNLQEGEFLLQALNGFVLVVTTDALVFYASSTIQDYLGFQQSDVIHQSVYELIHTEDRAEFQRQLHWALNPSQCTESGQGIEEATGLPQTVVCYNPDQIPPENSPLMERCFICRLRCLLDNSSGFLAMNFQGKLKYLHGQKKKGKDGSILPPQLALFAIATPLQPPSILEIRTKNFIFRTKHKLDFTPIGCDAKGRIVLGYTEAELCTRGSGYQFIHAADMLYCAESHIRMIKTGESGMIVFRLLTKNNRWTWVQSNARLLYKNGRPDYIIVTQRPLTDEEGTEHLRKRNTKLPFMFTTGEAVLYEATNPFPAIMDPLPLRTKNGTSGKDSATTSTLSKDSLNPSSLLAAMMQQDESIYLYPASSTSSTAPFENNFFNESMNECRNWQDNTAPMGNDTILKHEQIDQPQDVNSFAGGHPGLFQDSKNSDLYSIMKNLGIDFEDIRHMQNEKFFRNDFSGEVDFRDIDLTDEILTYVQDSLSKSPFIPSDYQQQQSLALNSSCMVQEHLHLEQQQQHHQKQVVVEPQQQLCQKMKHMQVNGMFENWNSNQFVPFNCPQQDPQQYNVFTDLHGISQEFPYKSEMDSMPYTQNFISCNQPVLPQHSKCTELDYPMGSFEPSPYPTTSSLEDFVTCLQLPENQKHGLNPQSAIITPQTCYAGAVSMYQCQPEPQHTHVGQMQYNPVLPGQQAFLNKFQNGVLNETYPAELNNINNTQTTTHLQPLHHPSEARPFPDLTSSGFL

For the compound `c1cnc2cc3c(cc2n1)C1CNCC3C1`, the Potency entry in experiment [1], in experiment [2], in experiment [3], in experiment [4], in experiment [5] and in experiment [6] was “inactive” each time. Besides, the Potency entry (in experiment [7]; with Aromatase (Homo sapiens); in experiment [8]; in experiment [9]; in [10]; in experiment [11]) was “inactive” each time. In addition, the Potency entry in [12], in [13], in experiment [14], in experiment [15] and in experiment [16] was “inactive” each time.
Turning to `CC1COC(=O)O1` (centres undefined), the Potency result in experiment [1], in experiment [2], in [3], in [4], in [5] and in experiment [6] was “inactive” throughout. Besides, the Potency result (in experiment [7]; with Aromatase (Homo sapiens); in experiment [8]; in experiment [9]; in [17]; in experiment [10]) was “inactive” each time. The Potency entry in experiment [18], in [11], in experiment [12], in experiment [13], in experiment [14] and in [15] was “inactive” each time. For the same compound, the Potency result in experiment [16] was “inactive”.
For the compound `CC1=CC(=O)c2ccccc2C1=O`, the Potency result in experiment [1], in experiment [3], in [7], in experiment [17] and in experiment [10] was “inactive” throughout. For the same compound, the Potency in [6] was 29.8 µM (active); in the experiment with Aromatase (Homo sapiens), “inactive and 19.3 µM (active)”; in [8] it was “inactive and 24.3 µM (active)”; in [9], 6.68 µM (active) and 24.3 µM (active); in experiment [11], 11 µM (active) and 26.6 µM (active); in experiment [12] it was 9.44 µM (active). Also, the Potency in experiment [13] was 24.3 µM (active) and 29.8 µM (active); in experiment [14] it was 15.5 µM (active) and 2.66 µM (active); in experiment [16] it was 19.5 µM (active) and 26.6 µM (active).
As for `COc1nc(C)nc(Cl)c1NC1=NCCN1`, the Potency entry in [1], in experiment [2], in experiment [3], in experiment [4], in experiment [5] and in [6] was “inactive” each time. The Potency result (in the experiment with Aromatase (Homo sapiens); in experiment [8]; in experiment [17]; in [10]; in experiment [11]; in [12]) was “inactive” each time. The Potency result in experiment [13], in [15] and in [16] was “inactive” throughout.
Turning to `O=C(Nc1ccccc1SSc1ccccc1NC(=O)c1ccccc1)c1ccccc1`, the Potency result in [1], in experiment [2], in experiment [7], in experiment [17], in [11] and in experiment [13] was “inactive” each time. The Potency in experiment [5] was 27.4 µM (active) and 54.5 µM (active); with Aromatase (Homo sapiens), 13.8 µM (active) and 27.3 µM (active); in experiment [8] it was 15.4 µM (active) and 48.6 µM (active); in experiment [9] it was 30.8 µM (active) and 34.4 µM (active); in [16], 19.6 µM (active) and 12.3 µM (active).
Take `CCCCCCCCCCCC[N+](C)(C)C`: the Potency in experiment [19] is 9.66 µM (active) and 6.86 µM (active) and 7.7 µM (active); in experiment [3], “inactive and 54.9 µM (active)”; in experiment [7], 60.9 µM (active); in the experiment with Aromatase (Homo sapiens), 24.3 µM (active) and 17.2 µM (active) and 21.7 µM (active); in experiment [12], 8.61 µM (active); in [13], “inactive and 48.6 µM (active) and 61.1 µM (active)”. The Potency in experiment [16] was 54.9 µM (active) and 49 µM (active). Moreover, the Potency entry in experiment [8], in experiment [9], in experiment [17], in experiment [10] and in [15] was “inactive” each time.
For `CC(=O)CC(C)=O`, the Potency result in experiment [1], in experiment [2], in experiment [3], in [4], in experiment [5] and in [6] was “inactive” throughout. Further, the Potency result (in experiment [7]; with Aromatase (Homo sapiens); in experiment [8]; in experiment [9]; in experiment [17]; in [10]) was “inactive” in each case. In addition, the Potency result in experiment [11], in [12], in experiment [13], in experiment [14], in experiment [15] and in experiment [16] was “inactive” throughout.
`CCn1cc(C(=O)O)c(=O)c2cc(F)c(N3CCNC(C)C3)c(F)c21` (centres undefined): the Potency entry in experiment [1], in [2], in experiment [3], in experiment [4], in experiment [5] and in experiment [6] was “inactive” throughout. For the same compound, the Potency result (in experiment [7]; with Aromatase (Homo sapiens); in experiment [8]; in experiment [9]; in [17]; in experiment [10]) was “inactive” in each case. In addition, the Potency entry in experiment [11], in [12], in experiment [13], in experiment [14], in experiment [15] and in experiment [16] was “inactive” throughout.
